Bioassay records as filed in PubChem BioAssay.
A selection: hits, their analogues and other compounds. The true share with any hit is near 8.1%.
PD-1 reversal – activators reversing PD-1 mediated T-cell inhibition, primary screen, luminescence, primary human CD4 T cells, PD-L1 beads | activation, % (test concentration not listed) | CellTiter-Glo 96 h | 29,000 tested, under 10 active | AID 2316, 2010; call rule not given here;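 note: 0% = median vehicle wells and 100% = positive control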
Hedgehog inh – Hedgehog pathway signaling inhibitors, primary screen, luminescence, Shh-LIGHT2 cells, Gli-luciferase. Shh-LIGHT2 Gli-luciferase reporter, 30 h. inhibition, % (no concentration beside the values). actives 2.1% (n = 22,000). AID 2313, 2010;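 active = mean inhibition across valid replicates above about 65%, limit read from the data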;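 note: pathway switched on by Shh-conditioned medium diluted 1 in 25 in low serum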
MITF inhib – inhibitors of MITF, primary screen, MITF inhibitor project, cell-based, luminescence. TRPM1 promoter luciferase, 24 h. inhibition, % (test concentration not listed). actives 0.28% (n = 37,000); in the data active = inhibition above about 85%;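 note: human melanocyte line stably carrying TRPM1 promoter luciferase reporter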
NOMO-1 viab – NOMO-1 AML cell viability reduction, primary screen, STK33 inhibitor project, CellTiter-Glo luminescence; NOMO-1 AML viability, 72 h; inhibition, % (no concentration beside the values); actives 7.5% (n = 37,000); AID 2330, 2010; in the data active = inhibition above about 80%
Active calls of the source: *; ? = inconclusive; / = no result shown.

SMILES	PD-1 reversal	Hedgehog inh	MITF inhib	NOMO-1 viab
C[C@H](CO)N1C[C@H](C)[C@H](CN(C)C(=O)Nc2ccc(C(F)(F)F)cc2)Oc2c(NC(=O)c3ccc(-c4nccs4)cc3)cccc2C1=O	-7.5	45.9	32.2	92.5*
CCOC(=O)c1c(NC(=O)C(C)Oc2ccc3c(C)cc(=O)oc3c2)sc2c1CCCC2 (stereo not given)	-1.3	/	-8.2	-3.7
COc1ccc(NC(=O)Nc2ccc3c(c2)CC(=O)N([C@@H](C)CO)C[C@H](C)[C@H](CN(C)S(=O)(=O)c2ccc(C)cc2)O3)cc1	/	-23.1	42.4	128.0*
O=C(c1nn2c(C(F)(F)F)cc(-c3cccs3)nc2c1Cl)N1CCCc2ccccc21	-16.2	46.7	-18.9	107.4*
O=C(CSc1n[nH]c(-c2ccc(Cl)cc2Cl)n1)N1CCc2ccccc21	1.8	/	-10.1	-0.6
CCCCN1C(=O)C(O)(CC(=O)c2ccco2)c2ccccc21 (stereo not given)	-0.6	/	4.6	119.3*
COc1ccc(NC(=O)Nc2ccc3c(c2)CC(=O)N([C@@H](C)CO)C[C@H](C)[C@@H](CN(C)Cc2ccc(C(=O)Nc4ccccc4N)cc2)O3)cc1	-1.7	/	-6.0	22.6
C[C@H](CO)N1C[C@H](C)[C@H](CN(C)Cc2ccc(Cl)c(Cl)c2)Oc2c(NS(=O)(=O)c3ccc(F)cc3)cccc2C1=O	-2.8	85.5*	27.3	91.3*
CC(C)(C)c1ccc(OC(=O)CCN2C(=O)C3C4C=CC(C5CC45)C3C2=O)cc1 (stereo not given)	-3.4	/	-3.1	28.3
O=S(=O)(CCSc1nc2ccccc2o1)c1nc2ccccc2s1	-12.5	/	27.9	126.8*
Cc1cc(C)c(OCC(=O)Nc2c[nH]c(=O)[nH]c2=O)cc1C	/	/	-7.4	-3.0
COc1ccccc1CCNC(=O)c1cc(-c2ccncc2)nc2ccc(Br)cc12	-5.4	/	10.4	93.5*
C[C@@H]1CN([C@@H](C)CO)C(=O)c2cc(NC(=O)Nc3cccc4ccccc34)ccc2O[C@@H]1CN(C)Cc1ccc(Cl)c(Cl)c1	-3.6	/	26.6	93.3*
CCn1c(SCC(=O)Nc2cccc3ccccc23)nnc1-c1ccc(Cl)c(Cl)c1	/	/	0.7	10.3
Cc1ccc(-c2nc3ncccc3o2)cc1NC(=O)COc1ccc(C2CCCCC2)cc1	-7.8	/	6.0	42.2
C[C@@H]1CN([C@H](C)CO)C(=O)c2cccc(NC(=O)CCCCCC(=O)Nc3ccccc3N)c2O[C@@H]1CN(C)CC1CC1	2.0	/	-14.1	46.2
C[C@H](CO)N1C[C@H](C)[C@@H](CN(C)Cc2ccc(C(F)(F)F)cc2)Oc2ccc(NC(=O)Nc3ccc(C(F)(F)F)cc3)cc2C1=O	/	-53.2	10.7	129.7*
CC(C)(C)c1cc(O)c(C(C)(C)C)cc1O	/	90.3*	25.0	114.3*
O=S1(=O)CCC(N(S(=O)(=O)c2ccc(F)cc2)S(=O)(=O)c2ccc(Cl)cc2)C1 (stereo not given)	0.2	1.9	-22.8	14.7
O=C1C(=O)N(CCCn2ccnc2)C(c2ccc(Cl)cc2)C1C(=O)c1cccs1 (stereo not given)	0.6	/	-14.9	-12.6
Cc1ccc(S(=O)(=O)N(C)C[C@@H]2Oc3ccc(NC(=O)Nc4ccc(C(F)(F)F)cc4)cc3C(=O)N([C@@H](C)CO)C[C@H]2C)cc1	1.0	-7.7	-2.4	75.3
COc1ccc(CN(C)C[C@@H]2OCCCC[C@@H](C)Oc3ccc(NS(=O)(=O)c4cccs4)cc3C(=O)N([C@H](C)CO)C[C@@H]2C)cc1	/	/	-0.1	32.8
C[C@H](CO)N1C[C@H](C)[C@H](CN(C)Cc2ccc(Cl)c(Cl)c2)Oc2ccc(NS(=O)(=O)c3ccc(Cl)cc3)cc2CC1=O	1.1	21.8	27.1	102.1*
O=C(CSc1nc2ccc([N+](=O)[O-])cc2[nH]1)Nc1cc(C(F)(F)F)cc(C(F)(F)F)c1	-11.7	/	86.7*	129.8*
CN1C(=O)c2ccccc2NC(=O)[C@]12O[C@@H]2c1cccc(O)c1	2.0	-14.9	5.4	24.5
SMILES	PD-1 reversal	Hedgehog inh	MITF inhib	NOMO-1 viab
COc1ccc(SCC(=O)Nc2ccccn2)cc1	1.0	-4.6	-3.2	10.5
C[C@@H]1CCCCO[C@H](CN(C)Cc2ccc3c(c2)OCO3)[C@@H](C)CN([C@H](C)CO)C(=O)c2cc(NC(=O)Nc3ccc(F)cc3)ccc2O1	-3.3	-3.5	-1.2	70.1
Nc1c(N2CCOCC2)c2ccccc2oc1=O	-0.5	/	11.2	23.2
CCOc1ccc(NC(=O)CSc2nnc3c4c5c(sc4nc(SC)n23)CCC5)cc1	/	/	-9.4	-11.4
C[C@H]1CN([C@@H](C)CO)C(=O)c2cc(NC(=O)Nc3ccc(F)cc3)ccc2O[C@H]1CN(C)Cc1ccncc1	-1.5	/	-8.8	100.4*
COc1cccc2c1C(=O)c1c(O)c3c(c(O)c1C2=O)C[C@@](O)(C(=O)CO)C[C@@H]3O[C@H]1C[C@H](N)[C@H](O)[C@H](C)O1	-20.7	90.4*	70.9	98.6*
O=c1cc(-c2ccccc2)nc2scc(-c3ccc(Cl)cc3)n12	-0.1	-18.6	-4.5	-12.8
Cc1ccc(C)c(C(Nc2ccccn2)c2ccc3ccc(C)nc3c2O)c1 (stereo not given)	-13.0	/	44.4	106.9*
C[C@@H]1CN([C@H](C)CO)C(=O)c2cccc(NC(=O)Nc3cccc4ccccc34)c2O[C@H]1CN(C)C(=O)NC1CCCCC1	-4.0	18.4	33.0	?
Cc1c(Br)sc2sc(-c3ccnc(SCC(=O)NC(C)C)n3)c(C)c12	0.2	-15.7	18.8	114.9*
C[C@@H]1CN([C@@H](C)CO)C(=O)Cc2cc(NC(=O)CCCCCC(=O)Nc3ccccc3N)ccc2O[C@@H]1CN(C)CC1CCCCC1	0.6	/	4.6	135.8*
C[C@@H]1CN([C@H](C)CO)C(=O)c2cc(NC(=O)NC3CCCCC3)ccc2O[C@@H]1CN(C)Cc1ccc(-c2ccccc2)cc1	/	-23.2	-12.5	87.0*
N#CC(C#N)=C(N)/C(C#N)=C/c1cc(O)c(O)c(O)c1	-0.7	76.2*	-9.5	31.6
CC1C(=O)C(=O)[C@@H]2O[C@@H]2C1=O (stereo not given in full)	-0.1	?	-4.0	95.7*
C[C@H](CO)N1C[C@H](C)[C@H](CN(C)Cc2ccc(C(=O)Nc3ccccc3N)cc2)Oc2ccc(NC(=O)Nc3ccc(C(F)(F)F)cc3)cc2C1=O	1.8	/	-2.1	45.7
Clc1ccc2ncnc(NCc3ccc4c(c3)OCO4)c2c1	-2.1	62.4	45.4	82.5*
O=c1cc(O)c2sc3nc(-c4cccnc4)c4c(c3c2[nH]1)CCCC4	-0.3	0.3	-1.0	106.0*
CC(=O)Nc1ccc(-c2nnc(SCC(=O)Nc3ccc(Cl)cc3Cl)n2C)cc1	-0.6	/	8.4	15.5
Cc1ccc(NC(=O)C23CC4CC(CC(C4)C2)C3)cc1	-0.1	/	-10.7	21.9
Cc1[nH]c2ccccc2c1C(=O)CSc1nc2sc(C)c(C)c2c(=O)n1-c1ccccc1	-0.8	/	59.8	100.0*
CCOC(=O)c1oc2ccc(C=NC(C)(C)C)c(Cl)c2c1C	0.3	-66.0	-57.5	39.9
O=c1c(C(F)(F)F)cccn1CCc1nc(-c2ccccc2)cs1	1.9	-35.8	6.1	8.2
